Assay [1] in a line: NCI Yeast Anticancer Drug Screen. Data for the rad50 strain (AID 155).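 Also: 0% = growth of vehicle-only cultures of the same strain.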 The note with it: S. cerevisiae rad50 strain growth inhibition, stronger effect = higher value. The method in brief:
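Growth of the mutant yeast was measured after compound exposure and referenced to vehicle-treated cultures.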

Assay [2] is described as follows: NCI Yeast Anticancer Drug Screen. Data for the mec2-1 strain (AID 157). The note with it: S. cerevisiae mec2-1 strain, stronger effect = higher value. The method in brief:
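Strain: mec2-1 (DNA repair/cell cycle alteration). Compound exposure, then growth measured; inhibition expressed relative to vehicle.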

A short description of assay [3]: NCI Yeast Anticancer Drug Screen. Data for the sgs1 mgt1 strain (AID 161).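 Also: 0% = growth of cultures given vehicle only.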 The note with it: S. cerevisiae sgs1 mgt1 strain, stronger effect = higher value. An outline of the steps:
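Genetically altered yeast, compound exposure, growth inhibition relative to vehicle.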

Assay [4] in a line: NCI Yeast Anticancer Drug Screen. Data for the cln2 rad14 strain (AID 165).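 Also: 0% = growth equal to vehicle treated cultures.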 Particulars: S. cerevisiae cln2 rad14 strain, stronger effect = higher value. The method in brief:
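Compounds are applied to the cln2 rad14 yeast strain, and growth is then compared with that of vehicle-treated cultures to give inhibition.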

Assay [5] in a line: NCI Yeast Anticancer Drug Screen. Data for the bub3 strain (AID 167). The note with it: S. cerevisiae bub3 mutant strain, stronger effect = higher value. The method in brief: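 Whole-cell yeast assay. The mutant strain was incubated with compounds, and growth inhibition was determined by comparison with vehicle-treated cells.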
A short description of assay [6]: NCI Yeast Anticancer Drug Screen. Data for the mlh1 rad18 strain (AID 175). Particulars: S. cerevisiae mlh1 rad18 strain growth inhibition, stronger effect = higher value. An outline of the steps: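 Read-out is yeast growth inhibition, calculated against vehicle-only controls. The compound was applied to a strain engineered with DNA damage repair alterations.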
The mark [7] stands for this setting: at 5.0 µM (retest, dose inferred, filed as 0.5).
The mark [8] stands for this setting: at 50.0 µM (retest, dose inferred, filed as 5.0).

These results are taken from PubChem BioAssay (NCI).

About 79,000 compounds went through this panel and 15% of them were active in at least one assay; those are over-represented in the sample as a whole. A number with no mark means an inactive call. Activity calls are given as the source filed them. Rule as the data show it: active = growth inhibition above about 70%; inactive = the rest.

With `O=C1c2ccccc2C(O)(C#Cc2ccccc2)c2cnccc21` (configuration not stated), the growth inhibition is -6% in assay [1] (setting [7]); 96% (active) in assay [1] (setting [8]); 97.8% (active) in assay [1] (at 50.0 µM); -5% in assay [2] (setting [7]); 97% (active) in assay [2] (setting [8]); 98.5% (active) in assay [2] (at 50.0 µM). Besides, the growth inhibition in assay [3] (setting [7]) is -1%; in assay [3] (setting [8]) it was 97% (active); in assay [3] (at 50.0 µM) it was 98.2% (active); in assay [4] (setting [7]) it was -11%; in assay [4] (setting [8]) it was 96% (active); in assay [4] (at 50.0 µM) it was 97% (active). Further, the growth inhibition in assay [5] (setting [7]) was -11%; in assay [5] (setting [8]), 97% (active); in assay [5] (at 50.0 µM), 98.2% (active); in assay [6] (setting [7]) it was -5%; in assay [6] (setting [8]), 96% (active); in assay [6] (at 50.0 µM), 97.8% (active).
On to `COc1ccccc1NC(=O)CC(=O)N1N=C(C)C(N=Nc2ccc(C(=O)O)cc2)C1=O` (configuration not stated), for which the growth inhibition in assay [1] (setting [7]) was 2%; in assay [1] (setting [8]), -1%; in assay [1] (at 50.0 µM), 0%; in assay [2] (setting [7]) it was 0%; in assay [2] (setting [8]) it was -2%; in assay [2] (at 50.0 µM), -4%. Moreover, the growth inhibition is -4% in assay [3] (setting [7]); -20% in assay [3] (setting [8]); 2.65% in assay [3] (at 50.0 µM); -2% in assay [4] (setting [7]); 7% in assay [4] (setting [8]); 27.9% in assay [4] (at 50.0 µM). Further, the growth inhibition in assay [5] (setting [7]) is 1%; in assay [5] (setting [8]), 16%; in assay [5] (at 50.0 µM) it was -1.05%; in assay [6] (setting [7]), 1%; in assay [6] (setting [8]), 1%; in assay [6] (at 50.0 µM), 2.3%.
Regarding `COC1C=COC2(C)Oc3c(C)c(O)c4c(O)c(c(C5SCCS5)c(O)c4c3C2=O)NC(=O)C(C)=C/C=C\C(C)C2OC(C)(C)OC(C2C)C(C)C(OC(C)=O)C1C` (configuration not stated), the growth inhibition in assay [1] (setting [7]) was 5%; in assay [1] (setting [8]), 83% (active); in assay [1] (at 50.0 µM) it was 86.7% (active); in assay [2] (setting [7]), 8%; in assay [2] (setting [8]) it was 93% (active); in assay [2] (at 50.0 µM), 93.6% (active). The growth inhibition was -2% in assay [3] (setting [7]); 36% in assay [3] (setting [8]); 90.8% (active) in assay [3] (at 50.0 µM); 20% in assay [4] (setting [7]); 93% (active) in assay [4] (setting [8]); 90.3% (active) in assay [4] (at 50.0 µM). Besides, the growth inhibition is 5% in assay [5] (setting [7]); 95% (active) in assay [5] (setting [8]); 83.8% (active) in assay [5] (at 50.0 µM); 9% in assay [6] (setting [7]); 92% (active) in assay [6] (setting [8]); 87.8% (active) in assay [6] (at 50.0 µM).
For the compound `Cc1cc(I)cc(I)c1O`, the growth inhibition in assay [1] (setting [7]) is 8%; in assay [1] (setting [8]), 55%; in assay [1] (at 50.0 µM) it was 75.5% (active); in assay [2] (setting [7]), 2%; in assay [2] (setting [8]), 34%; in assay [2] (at 50.0 µM), 80.7% (active). Besides, the growth inhibition in assay [3] (setting [7]) is 7%; in assay [3] (setting [8]) it was 33%; in assay [3] (at 50.0 µM), 55.3%; in assay [4] (setting [7]), 4%; in assay [4] (setting [8]) it was 4%; in assay [4] (at 50.0 µM), -7.85%. Besides, the growth inhibition in assay [5] (setting [7]) is 1%; in assay [5] (setting [8]), 33%; in assay [5] (at 50.0 µM), 67.3%; in assay [6] (setting [7]), 10%; in assay [6] (setting [8]) it was 62%; in assay [6] (at 50.0 µM), 86.3% (active).
As to `C=C(c1ccccc1)[N+](=O)[O-]`, the growth inhibition in assay [1] (setting [7]) is 94% (active); in assay [1] (setting [8]) it was 99% (active); in assay [1] (at 50.0 µM), 99.2% (active); in assay [2] (setting [7]) it was 63%; in assay [2] (setting [8]) it was 99% (active); in assay [2] (at 50.0 µM), 99.4% (active). The growth inhibition in assay [3] (setting [7]) was 59%; in assay [3] (setting [8]) it was 99% (active); in assay [3] (at 50.0 µM), 99.6% (active); in assay [4] (setting [7]) it was 37%; in assay [4] (setting [8]), 99% (active); in assay [4] (at 50.0 µM) it was 99.1% (active). The growth inhibition in assay [5] (setting [7]) was 67%; in assay [5] (setting [8]), 99% (active); in assay [5] (at 50.0 µM), 99.3% (active); in assay [6] (setting [7]), 67%; in assay [6] (setting [8]) it was 100% (active); in assay [6] (at 50.0 µM) it was 99.2% (active).
For `Oc1ccc(/C=N/NC(=S)Nc2ccccc2)nc1`, the growth inhibition in assay [1] (setting [7]) was 1%; in assay [1] (setting [8]) it was 53%; in assay [1] (at 50.0 µM) it was 82.8% (active); in assay [2] (setting [7]) it was 4%; in assay [2] (setting [8]) it was 60%; in assay [2] (at 50.0 µM), 86.8% (active). For the same compound, the growth inhibition in assay [3] (setting [7]) is 6%; in assay [3] (setting [8]) it was 69%; in assay [3] (at 50.0 µM), 82.8% (active); in assay [4] (setting [7]), -9%; in assay [4] (setting [8]), 42%; in assay [4] (at 50.0 µM) it was 68.7%. Moreover, the growth inhibition in assay [5] (setting [7]) is 11%; in assay [5] (setting [8]) it was 72% (active); in assay [5] (at 50.0 µM), 84.3% (active); in assay [6] (setting [7]) it was 0%; in assay [6] (setting [8]) it was 78% (active); in assay [6] (at 50.0 µM), 84.2% (active).
As for `N#CC(C#N)=C1CCC(CC2CCCCC2)CC1` (configuration not stated), the growth inhibition in assay [1] (setting [7]) was -117%; in assay [1] (setting [8]), 96% (active); in assay [1] (at 50.0 µM) it was 98.6% (active); in assay [2] (setting [7]) it was -49%; in assay [2] (setting [8]) it was 96% (active); in assay [2] (at 50.0 µM), 98.6% (active). The growth inhibition in assay [3] (setting [7]) is -60%; in assay [3] (setting [8]), 96% (active); in assay [3] (at 50.0 µM), 98% (active); in assay [4] (setting [7]), -56%; in assay [4] (setting [8]), 97% (active); in assay [4] (at 50.0 µM), 98.5% (active). In addition, the growth inhibition was -58% in assay [5] (setting [7]); 97% (active) in assay [5] (setting [8]); 98% (active) in assay [5] (at 50.0 µM); -92% in assay [6] (setting [7]); 96% (active) in assay [6] (setting [8]); 98.5% (active) in assay [6] (at 50.0 µM).
On to `CCOC(=O)C(CCSC)C(=O)OCC`, for which the growth inhibition in assay [1] (setting [7]) is -1%; in assay [1] (setting [8]), -2%; in assay [1] (at 50.0 µM), 11%; in assay [2] (setting [7]), 2%; in assay [2] (setting [8]), 2%; in assay [2] (at 50.0 µM), 12.8%. The growth inhibition in assay [3] (setting [7]) was 4%; in assay [3] (setting [8]), -2%; in assay [3] (at 50.0 µM) it was -0.15%; in assay [4] (setting [7]), 1%; in assay [4] (setting [8]) it was -1%; in assay [4] (at 50.0 µM), 76.1% (active). Moreover, the growth inhibition in assay [5] (setting [7]) is -3%; in assay [5] (setting [8]), 3%; in assay [5] (at 50.0 µM), -2.4%; in assay [6] (setting [7]), -3%; in assay [6] (setting [8]), -4%; in assay [6] (at 50.0 µM), 2.35%.
As for `COC1(OC)CNC(C(=O)O)C1` (configuration not stated), the growth inhibition is -154% in assay [1] (setting [7]); -139% in assay [1] (setting [8]); 19.1% in assay [1] (at 50.0 µM); -44% in assay [2] (setting [7]); -45% in assay [2] (setting [8]); 2.65% in assay [2] (at 50.0 µM). For the same compound, the growth inhibition is -66% in assay [3] (setting [7]); -59% in assay [3] (setting [8]); 18.2% in assay [3] (at 50.0 µM); -54% in assay [4] (setting [7]); -49% in assay [4] (setting [8]); 2.4% in assay [4] (at 50.0 µM). Moreover, the growth inhibition in assay [5] (setting [7]) is -71%; in assay [5] (setting [8]) it was -66%; in assay [5] (at 50.0 µM), 21.4%; in assay [6] (setting [7]) it was -141%; in assay [6] (setting [8]), -111%; in assay [6] (at 50.0 µM), 13.3%.
